We go through 46 compounds from PubChem BioAssay AID2685 (National Center for Advancing Translational Sciences (NCATS), 2010).

The campaign covered roughly 320,000 compounds. About 2,100 (0.66%) were called active. Not shown: some 53% with an inconclusive outcome. Calls follow the shape of the dose curve; as a rule, active = well fitted inhibition curve with a large enough effect in the signal ratio, with a control signal flat (not every such curve was filed as active); inconclusive = small, poorly fitted or top-dose-only effect, or effect the other way, or a change in a side signal; inactive = flat fitted curve, though single readings scatter; the % refers to the signal ratio. This excerpt belongs to a sample that is enriched for actives.
Potency is read from the fitted curve at half-maximal effect.

The nature of this assay: qHTS Assay for Lipid Storage Modulators in Drosophila S3 Cells.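 As to cell number change: cells counted by Cell Tracker Red CMTPX staining in the red channel.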 As to lipid storage change, negative = inhibition: % is scaled to controls: 0 for no effect and ±100 for the full control effect. To be noted: BODIPY lipid droplet fluorescence, 18-24 h, cells fed with added oleic acid; cell number change: measured here: cell count max response; series mostly up to 46.1 µM; lipid storage change, negative = inhibition: at the top concentration. An excerpt:
NIH Molecular Libraries Probe Production Centers Network [MLPCN] NIH Chemical Genomics Center [NCGC] MLPCN Grant: 1 R03 MH085686-01 Assay Submitter (PI): Beller, Mathias; Max-Planck-Institut fur Biophysikalische Chemie NCGC Assay Overview: Storing lipids as a reservoir for energy or the anabolism of elementary metabolites is a common feature of probably all cells and is conserved from bacteria to humans. The universal cellular lipid storage organelle is the so-called lipid storage droplet (LD). Although ubiquitous, LDs share a simple structure composed of a hydrophobic core that harbors the storage lipids, which is shielded by a droplet-specific phospholipid monolayer to which proteins are attached. The current model of LD biogenesis involves an incorporation of the lipid core into the membrane leaflets of the endoplasmic reticulum (ER) followed by a subsequent budding-like maturation of a LD, which ultimately pinches off. Once released, LD volume can increase by localized lipogenesis or fusion of existing droplet. Storage lipids are re-mobilized enzymatically by lipase activity. Lipase regulation in the adipocyte is heavily studied and involves multiple components including catecholamine signaling, the LD-associated proteins Perilipin and comparative gene identification (CGI-58) and at least two lipases named hormone sensitive lipase (HSL) and adipocyte triglyceride lipase (ATGL). LD regulation outside of the adipocyte is poorly understood and only few components are known. However, there is an urgent need to learn more about ectopic fat depots as mislocalized storage of lipids, for example in the liver or muscle, is an eminent health problem associated with insulin resistance or the metabolic syndrome. We developed a laser-scanning cytometer assay to enable 1,536-well screening and combined the results of the small molecules screen with an RNAi database based on lipid storage.
Triacsin C (Sigma-Aldrich T-4540), an inhibitor of long-chain fatty acyl CoA synthetase that blocks synthesis of triglycerides, was used as a positive control for lipid under-storage. A total of 23 nL of compound solution of different concentrations were transferred to the assay plates using a Kalypsys pin tool equipped with a 1,536-pin array containing 10-nL slotted pins (FP1S10, 0.457-mm diameter, 50.8 mm long; V&P Scientific). One microliter of oleic acid (400 uM) was added, and the plate was lidded with stainless steel rubber gasket lined lids containing pinholes. […] Fluorescence was detected by excitation of the fluorophores with a 488-nm laser on an Acumen Explorer (TTP Lab Tech). The total intensity in channel 2 (500-530 nm) reflected lipid droplet accumulation. Cells were detected using channel 3 (575-640 nm) with 5-um width and 100-um depth filters. The ratio of the number of objects in PMT channel 2 over the number of objects in PMT channel 3 was also calculated. Percent activity was computed relative to an internal control (100% inhibited lipid droplet deposition due to the presence of 20 uM Triacsin C), which was added to 32 wells/plate.
On to `CCOC(=O)Cc1csc(NC(=O)c2ccc(F)cc2)n1`, for which the “lipid storage change, negative = inhibition” value was 0.5% (inactive) and the cell number change is 5.42%.

In the case of `COc1ccc(CNC(=O)CCNS(=O)(=O)c2ccc3c(c2)oc(=O)n3C)cc1`, the “lipid storage change, negative = inhibition” value was -3.68% (inactive).

`CCN(Cc1ccccc1)C(=O)CS(=O)(=O)c1ccccc1`: the “lipid storage change, negative = inhibition” value was -5.16% (inactive) and the cell number change was 0.704%.

With `COc1ccc(C2CC3(CC(C)(C)NC(=S)N3)Oc3cc(O)cc(C)c32)cc1` (configuration not stated), the “lipid storage change, negative = inhibition” value was 22% (inactive) and the cell number change came to -1.84%.

As for `O=C(O)C1CCCCC1C(=O)NCCc1cccc(Cl)c1` (configuration not stated), the “lipid storage change, negative = inhibition” value was -11.6% (inactive) and the cell number change amounted to -1.17%.

As for `Cc1cc2nc(NC3=NCN(CCN4CCOCC4)CN3)nc(C)c2cc1C`, the “lipid storage change, negative = inhibition” value is 9.9% (inactive) and the cell number change was -6.7%.

As for `CC(C)(C)c1cc(S(=O)(=O)CCc2ccncc2)cc(C(C)(C)C)c1F`, the call was inactive and the cell number change came to -5.56%.

For `COC(=O)c1[nH]c(C)c(/C(O)=C2\C(=O)C(=O)N(CCN(C)C)C2c2cccc(OC)c2OC)c1C` (configuration not stated), the call was inactive and the cell number change is -3.7%.

Regarding `CCOCCCNc1c2c(nc3cc(-c4ccc(F)cc4)nn13)CCC2`, the “lipid storage change, negative = inhibition” value was 1.43% (inactive) and the cell number change is 9.58%.

For `O=C(Nc1ccc(C(=O)N2CCOCC2)cc1)c1cnn2c(C(F)F)cc(-c3ccccc3)nc12`, the “lipid storage change, negative = inhibition” value is 12.7% (inactive) and the cell number change was determined as 19.9%.

As to `CCc1nnc(NC(=O)CSc2nnc(CSc3nc(C)cc(C)n3)o2)s1`, the “lipid storage change, negative = inhibition” value was 7.1% (inactive) and the cell number change was 9.83%.

With `COc1cccc(NC(=O)[C@@H]2CCCN2C(=O)[C@@H]2Cc3ccccc3CN2C(=O)OC(C)(C)C)c1`, the call was inactive and the cell number change is -9.43%.

`COc1cc(S(=O)(=O)N2CCC(c3nc4ccccc4s3)CC2)ccc1S(=O)(=O)N1CC(C)CC(C)C1` (configuration not stated): the “lipid storage change, negative = inhibition” value was 5.49% (inactive) and the cell number change was 0.159%.

Turning to `Nc1nonc1-n1nnc(C(=O)N/N=C/c2ccc(OCc3ccccc3)cc2)c1CN1CCCCC1`, the compound was classed as inactive.

On to `COc1ccc(C(C)=O)cc1CSc1nnc(Nc2ccccc2)s1`, for which the Potency was 2.31 µM (active) and the cell number change turned out to be -8.23%.

Consider `CCOC(=O)C(NC(=O)CC)(Nc1ccc(S(N)(=O)=O)cc1)C(F)(F)F` (configuration not stated), for which the “lipid storage change, negative = inhibition” value was -9.17% (inactive) and the cell number change was 9.23%.

As to `CCOC(=O)CNC(=O)CSc1nc(Cc2ccccc2)nc2ccccc12`, the Potency was 7.31 µM (active) and the cell number change was -15.2%.

Regarding `Cc1n[nH]c(=S)n1-c1ccccc1`, the “lipid storage change, negative = inhibition” value is 0.353% (inactive) and the cell number change was determined as 8.27%.

Turning to `c1ccc(-c2cn(C[C@H]3CC[C@@H]([C@@H]4CC[C@H](Cn5cc(-c6ccccn6)nn5)O4)O3)nn2)nc1`, the “lipid storage change, negative = inhibition” value was 7.69% (inactive) and the cell number change came out at 28.2%.

On to `O=C(Cc1ncc(C(F)(F)F)cc1Cl)NNc1cccc(F)n1`, for which the “lipid storage change, negative = inhibition” value is -0.459% (inactive) and the cell number change was determined as 2.59%.

Consider `COc1ccc(CCNC(=O)CNC(=O)c2ccccc2Br)cc1OC`, for which the “lipid storage change, negative = inhibition” value was -67.8% (inactive) and the cell number change is 19.2%.

Take `O=C(COc1nsnc1N1CCOCC1)Nc1ccc(Cl)cc1`: the “lipid storage change, negative = inhibition” value was -10.2% (inactive) and the cell number change was -7.64%.

On to `Cc1cc(NC(=O)c2ccc([N+](=O)[O-])cc2)no1`, for which the Potency is 0.58 µM (active) and the cell number change was determined as -11.8%.

On to `Cc1ccc(NS(=O)(=O)c2ccc(CCC(=O)NCc3ccccn3)cc2)cc1`, for which the Potency is 2.59 µM (active) and the cell number change was -13.1%.

In the case of `COCCN(C(=O)c1ccco1)c1nnc(-c2ccc(F)cc2)s1`, the “lipid storage change, negative = inhibition” value is -8.18% (inactive) and the cell number change turned out to be 4.04%.

As to `CCS(=O)(=O)n1nc(-c2ccco2)nc1N`, the “lipid storage change, negative = inhibition” value was 0.971% (inactive) and the cell number change came out at 19.9%.

As for `COc1cccc(N2CCN(C(=O)CN3C(=O)NC4(CCCC4)C3=O)CC2)c1`, the “lipid storage change, negative = inhibition” value is -5.21% (inactive).

For `CC(C)N(C)CCOC(=O)c1ccc2c(c1)OCCO2`, the “lipid storage change, negative = inhibition” value was 4.51% (inactive) and the cell number change was -0.0823%.

`COCc1cc(C)nc(SCC[N+](C)(C)CC(=O)c2ccc(Br)cc2)c1C#N`: the compound was called inactive.

For the compound `CC(C(=O)NC1CCCCC1)N1C(=O)C2C3C=CC(C3)C2C1=O` (configuration not stated), the Potency is 1.84 µM (active) and the cell number change was -1.76%.

For `O=C(Nc1nc2ccccc2s1)c1ccc([N+](=O)[O-])o1`, the “lipid storage change, negative = inhibition” value was -7.57% (inactive) and the cell number change was 24.1%.

Turning to `COc1ccc(-c2nc(C(=O)NCC3CCCO3)cc3c2[nH]c2ccccc23)cc1` (configuration not stated), the “lipid storage change, negative = inhibition” value was -81.9% (inactive) and the cell number change is -11.3%.

Turning to `Cc1cccc(-n2c(C)cc(C(=O)NC3CCCCC3)c2C)c1`, the Potency is 20.6 µM (active) and the cell number change is -27.1%.

As for `COCCn1c(=O)[nH]c2cc(C(=O)NCCN3CCN(c4ccccc4F)CC3)ccc2c1=O`, the “lipid storage change, negative = inhibition” value is -1.14% (inactive) and the cell number change was determined as -8.35%.

Take `CC(C)Oc1cccc(C(=O)O)c1`: the Potency was 16.4 µM (active) and the cell number change is 0.0714%.

Take `CCCCNC(=S)N/N=C/c1sccc1C`: the “lipid storage change, negative = inhibition” value is 9.84% (inactive) and the cell number change came out at -1.93%.

As for `CCC(O)(CC)C(=O)NN(C(=O)CCl)c1ccccc1`, the Potency is 20.6 µM (active) and the cell number change was -5.65%.

`COc1ccc(CC(=O)Nc2cc(S(=O)(=O)N3CCCCC3)ccc2C)cc1OC`: the “lipid storage change, negative = inhibition” value is -0.673% (inactive) and the cell number change was -3.08%.

As for `CCOC(=O)N1CCN(C(=O)C2CCN(S(=O)(=O)N3CCC4(CC3)OCCO4)CC2)CC1`, the compound was classed as inactive.

With `O=C1NC(=O)N(Cc2ccccc2)C1=O`, the result was inactive and the cell number change turned out to be -0.926%.

Consider `CC(C)NC(=O)CN(C)S(=O)(=O)c1ccc(F)cc1`, for which the “lipid storage change, negative = inhibition” value is -5.26% (inactive) and the cell number change amounted to 0.117%.

Regarding `CCC(C)c1ccccc1OCC(=O)NN1C(=O)c2ccccc2C1=O` (configuration not stated), the “lipid storage change, negative = inhibition” value is 25.3% (inactive) and the cell number change was determined as -0.73%.

In the case of `CC1CN(c2ccc([N+](=O)[O-])cc2F)CCN1C(=O)c1ccco1` (configuration not stated), the “lipid storage change, negative = inhibition” value is 15.3% (inactive) and the cell number change worked out at -3.23%.

As to `CC(C(=O)Nc1ccc(F)c(F)c1F)N(C)Cc1cccs1` (configuration not stated), the “lipid storage change, negative = inhibition” value was -15.3% (inactive) and the cell number change was 25.5%.

With `COc1ccccc1C(=O)Nc1ccc(Br)c2cccnc12`, the Potency is 1.64 µM (active) and the cell number change is -27.2%.

In the case of `CC(C)(C)c1ccc(C(=O)CCC(=O)NCc2ccccc2)cc1`, the Potency was 14.6 µM (active) and the cell number change worked out at 6.25%.
